The panel holds about 79,000 compounds, 15% with a hit somewhere; the sample as a whole holds those more often. A number with no mark means an inactive call. The source made the active and inactive calls. Cut-off read from the data, not from the text of the source: active = growth inhibition above about 70%; inactive = the rest.

This experiment is described as follows: NCI Yeast Anticancer Drug Screen. Data for the rad50 strain (AID 155).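 Note: 0% = growth of vehicle-only cultures of the same strain.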 The note with it: S. cerevisiae rad50 strain growth inhibition; at 50.0 µM; active compounds read high. In a few lines: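 Relative growth inhibition (compound vs vehicle) was measured in yeast with a defined repair-gene alteration.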
For the compound `CCOC(=O)C1CC(O)c2ccc(Cl)cc2N1` (stereo unspecified), the growth inhibition was 5.45%.
Turning to `C1=C(c2ccccc2)OC(c2ccccc2)=C(c2ccccc2)[P+]1(c1ccccc1)c1ccccc1`, the growth inhibition is 99.5% (active).
`COc1ccc(N(N=Nc2ccccc2)C(C)=O)cc1`: the growth inhibition is -2.05%.
On to `CCOC(=O)c1nnn(Cc2ccccc2)c1N`, for which the growth inhibition is -2.1%.
Turning to `CCCc1nc(N)nc(C(=O)Nc2cccc(C(F)(F)F)c2)c1CC`, the growth inhibition was -15.2%.
Take `CCOc1ccccc1NCN1C(=O)c2ccccc2C1=O`: the growth inhibition was -38.9%.
For `COc1cc(C2c3cc4c(cc3OC(N3CCNCC3)C2C)OCO4)cc(OC)c1OC` (stereo unspecified), the growth inhibition is -17.5%.
For the compound `C=C(CCCCCCCCC)CC(=O)SCCNC(=O)CCNC(=O)C(O)C(C)(C)COP(=O)(O)OP(=O)(O)OCC1OC(n2cnc3c(N)ncnc32)C(O)C1OP(=O)(O)O` (stereo unspecified), the growth inhibition was -7.95%.
Under `CSc1ccc(C(=C=C=C(c2ccc(SC)s2)c2ccc(SC)s2)c2ccc(SC)s2)s1` stands 38.7%; under `COC1=C(OC)C(=O)C(Sc2ccc3ccccc3c2)=C(Cl)C1=O`, 95.2% (active); under `CCOC(=O)NC(N)=O`, 11.3%.
Under `CC(=O)N1Cc2c(N)ncnc2C1C` (stereo unspecified) stands -10.9%; under `CCC(=O)Oc1ccc(OCc2ccccc2)cc1`, -28.3%.
With `O=C(O)c1cccc(Br)c1`, the growth inhibition is 4.85%.
On to `CCOC(=N)c1ccc(C(=N)OCC)cc1`, for which the growth inhibition was -11.2%.
On to `O=P(O)(O)OC1C(OP(=O)(O)O)C(OP(=O)(O)O)C(OP(=O)(O)O)C(OP(=O)(O)O)C1OP(=O)(O)O.[Cu+2]` (stereo unspecified), for which the growth inhibition was -18.1%.

The values above are taken from PubChem BioAssay (NCI).
